Experimental data from PubChem BioAssay AID2235 (The Scripps Research Institute Molecular Screening Center, 2010).
Hit rate of the full screen: of about 320,000 compounds, about 2,800 (0.88%) were called active. This is one part of a sample in which actives are shown more often than they occur. Values without a mark were called inactive.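 How the source made its calls: active means inhibition above the mean inhibition of all tested compounds plus 3 SD, computed separately for each screening campaign (cut at about 15% in these data); inactive means the rest.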

What follows are molecules tested against Serine/threonine-protein phosphatase PP1-alpha catalytic subunit (Homo sapiens) (UniProt P62136) (assay: inhibition of human PP1 catalytic subunit – biochemical, fluorescence, OMFP substrate, single point, counter-screen for PP5 inhibitor project, primary screen (AID 2235)). Settings: purified PP1alpha, at 6.7 µM, active compounds read high.
Chain of Serine/threonine-protein phosphatase PP1-alpha catalytic subunit (Homo sapiens) (P62136 whole entry, looked up): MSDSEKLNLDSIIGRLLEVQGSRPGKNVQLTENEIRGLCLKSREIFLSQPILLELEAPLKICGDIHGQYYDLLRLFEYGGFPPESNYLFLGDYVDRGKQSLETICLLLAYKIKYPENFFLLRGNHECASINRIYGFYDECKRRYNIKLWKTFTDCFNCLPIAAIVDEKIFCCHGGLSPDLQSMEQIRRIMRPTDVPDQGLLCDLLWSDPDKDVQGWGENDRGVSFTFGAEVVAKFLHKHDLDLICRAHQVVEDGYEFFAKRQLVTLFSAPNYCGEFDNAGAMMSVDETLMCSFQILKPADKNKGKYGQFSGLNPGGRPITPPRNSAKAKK

Compound | inhibition
Cc1ccc(CSc2nc(-c3ccccc3)c(C#N)c(=O)[nH]2)cc1 | 14.2%
COc1cc(S(=O)(=O)Nc2ncn[nH]2)ccc1Cl | -0.04%
CCc1ccc(CNC(=O)C2CC(=O)N(CCc3ccc(C)cc3)C2)cc1 (stereo not drawn) | -3.41%
CCN(CC)CCC(c1ccc2c(c1)OCO2)c1c(OC)cc(OC)c2c(-c3ccccc3)cc(=O)oc12 (stereo not drawn) | 1.96%
CC(=O)c1ccc(N2CCN(S(=O)(=O)c3c(C)[nH]c(=O)[nH]c3=O)CC2)cc1 | -4.3%
CCn1c(SCC(=O)Nc2cc(C)ccc2C)nnc1-c1cnccn1 | 20.4% (active)
CCOc1ccc(NC(=O)CCNC(=O)c2ccc(Br)cc2)cc1 | 1.21%
COc1ccc(C(C#N)Nc2ccc(C)cc2)cc1 (stereo not drawn) | -2.92%
Cc1cc(C(=O)OCC(=O)NCc2ccco2)c(C)n1-c1ccccc1 | -0.54%
COc1ccc2c(CN3CCN(S(=O)(=O)c4cccs4)CC3)cc(=O)oc2c1 | 4.63%
O=C(COC(=O)c1ccc(Oc2ccccc2)cc1)Nc1nnc(-c2ccccc2)o1 | 23.5% (active)
Cc1ccc(C2Nc3cccc4cccc(c34)N2)cc1 | 1.42%
Cc1cc(C)cc(NC(=O)NCc2ccccn2)c1 | -2.05%
CC(C)Cn1c(N)c(C(=O)COC(=O)CN2C(=O)C3CC=CCC3C2=O)c(=O)n(C)c1=O (stereo not drawn) | -0.85%
CN(CCOc1ccccc1)C(=O)c1cc(-c2ccco2)nc2ccccc12 | 11%
COc1ccc(CCN2C(=O)c3[nH]nc(-c4ccccc4O)c3C2c2ccc(C)cc2)cc1OC (stereo not drawn) | 6.53%
Cc1ccc2c(Cl)c(C(=O)Nc3nn[nH]n3)sc2c1 | 10.3%
O=C1Nc2cc(C(=O)N3CCN(c4ccc(F)cc4)CC3)ccc2NC1CSCc1cccc(F)c1 (stereo not drawn) | 14.3%
C[C@H](NC(=O)[C@@H]1Cc2ccccc2CN1C(=O)OC(C)(C)C)C(=O)NC1CCCC1 | -1.9%
COc1cccc(N2CCN(c3ccc4nnc(CCC(=O)N5CCN(C)CC5)n4n3)CC2)c1 | -3.98%

Compound | inhibition
COC(=O)Cn1cc(/C=C/[N+](=O)[O-])c2ccccc21 | -3.58%
Cc1ccc(S(=O)(=O)N2[C@@H](c3ccccc3F)C(C(=O)O)=CC[C@H]2c2ccc(Cl)cc2)cc1 | 4.64%
CCN(CC)CCCNC(=O)CCc1ccccc1 | -3.5%
Oc1c(Cl)cc(Cl)c(Cl)c1Cc1c(O)c(Cl)cc(Cl)c1Cl | 21% (active)
OCCN(Cc1ccccc1)Cc1ccc(Cl)cc1 | 5.28%
COc1ccc(C2C(C(C)=O)=C(O)C(=O)N2Cc2cccnc2)cc1 (stereo not drawn) | -4.55%
COCCCn1c(SCC(=O)Nc2oc(C)c3c(C)n[nH]c(=O)c23)nc2sc3c(c2c1=O)CCC3 | -2.04%
CCOCCCNc1nc(-c2ccccc2)nc2ccccc12 | 3.36%
Cc1ccc(-c2nn(-c3ccccc3)cc2/C=C/C(=O)Nc2cccc(S(N)(=O)=O)c2)cc1 | 2.13%
N#Cc1c(-c2ccccc2)nc(SCc2cccc(C(F)(F)F)c2)[nH]c1=O | 22.1% (active)
C=CCOc1cccc(C2C(C(=O)c3ccc(C)o3)=C(O)C(=O)N2CCCn2ccnc2)c1 (stereo not drawn) | 17.4% (active)
c1ccc(C2CNCc3c2ccc2ccccc32)cc1 (stereo not drawn) | 3.78%
COC(=O)CCCC1=CC2=C(c3ccccc3)C(=O)C(C)(OC(=O)C3CCCC3)C(=O)C2=CN1c1ccc(OC)cc1 (stereo not drawn) | -4.53%
COc1cc(Br)c(-c2sc(Nc3ccccc3)n[n+]2-c2ccccc2)cc1OC | -0.57%
O=C(N/N=C/C=C/c1ccco1)c1cccs1 | -2.08%
O=C(c1ccco1)N1CCN(C(=S)Nc2cc(F)cc(F)c2)CC1 | -1.12%
Cc1ccc2nc(SCC(=O)Nc3cccc4ccccc34)nc(=O)n2c1 | -4.71%
Cc1ccnc(NC(=O)c2ccc(Cl)c([N+](=O)[O-])c2)c1 | -0.42%
CCCCCCCC[n+]1cccc(C(=O)N2c3c(nc(N)[nH]c3=O)NC(C)C2C)c1 (stereo not drawn) | -2.25%
Cc1ccc2c(CN3CCN(S(=O)(=O)c4ccccc4C(F)(F)F)CC3)cc(=O)oc2c1 | 16.8% (active)

Compound | inhibition
CCOc1ccc(-c2n[nH]c(=S)n2/N=C/c2cc3c(cc2[N+](=O)[O-])OCO3)cc1 | 1.23%
C/C(=N\c1nc2ccccc2n1C)c1cc(Cl)ccc1O | 22% (active)
CCCn1nc(C(=O)Nc2ccc3nc(C)sc3c2)c2ccccc2c1=O | -3.9%
O=[N+]([O-])/C=C/c1ccc2c(ccn2Cc2ccccc2)c1 | 18.3% (active)
CCC(c1nnnn1C1CCCC1)N(Cc1cccs1)Cc1cc2cccc(C)c2[nH]c1=O (stereo not drawn) | 16.5% (active)
Cc1cc(C)nc(-n2ncc3c2CC(c2ccc(C(C)C)cc2)CC3=O)n1 (stereo not drawn) | 15.3% (active)
N#Cc1ccccc1S(=O)(=O)N1CCN(Cc2c(O)ccc3ccccc23)CC1 | 0.2%
COc1ccc(NC(=O)c2cc(-c3ccc(C)o3)nc3ccccc23)cc1 | -1.75%
O=C(N/N=C\C1CC=CCC1)c1ccc(Br)o1 (stereo not drawn) | 2.42%
Cc1ccc(C)c2[nH]c(=O)c(CN(Cc3cccnc3)C(=S)NCc3ccco3)cc12 | 1.73%
C=CCn1c(=NC(=O)c2ccc(S(=O)(=O)N3CCCC3)cc2)sc2cc(NC(C)=O)ccc21 | 21.1% (active)
COC(=O)N1CN(C(=O)OC)CN(C(=O)OC)C1 | -3.93%
O=C(CN1C(=O)C2C3C=CC(C3)C2C1=O)NCC1COc2ccccc2O1 (stereo not drawn) | 0.06%
Cc1ccnc(N2CCN(C(=O)CSc3nc4ccccc4nc3N3CCCCC3)CC2)c1 | 2.11%
CC(C)c1ccc(/C=C/C(=O)NNC(=O)c2cccnc2)cc1 | -4.56%
O=C(NCC(c1ccco1)N1CCc2ccccc2C1)c1ccccc1Cl (stereo not drawn) | -5.84%
N#Cc1c(Cl)nc(-c2cccnc2)nc1-c1ccccc1 | -1.04%
O=S(=O)(NCc1ccc2c(c1)OCO2)c1cccc2nsnc12 | -1.4%
